Results on ten compounds are retold here after ChEMBL document CHEMBL3988442, “University of Dundee, Small-Polar-MMV Screening Library” (2021).

For some assays here: Results with a measured potency or affinity are listed apart.

What all share (set-up): scale not given: direction of the effect not stated beside the values
For assay [1], the target named is Protein translocase subunit SecA (Escherichia coli (strain K12)) (UniProt P10408). Briefly: Assay to Identify E. coli SecA ATPase Inhibitors. It is filed as functional. Particulars: 30 µM.
The target in assay [2] is T1, Ubiquitin-activating enzyme e1, putative (Leishmania donovani (strain BPK282A1)) (UniProt E9BSI1).
T1 sequence (whole entry): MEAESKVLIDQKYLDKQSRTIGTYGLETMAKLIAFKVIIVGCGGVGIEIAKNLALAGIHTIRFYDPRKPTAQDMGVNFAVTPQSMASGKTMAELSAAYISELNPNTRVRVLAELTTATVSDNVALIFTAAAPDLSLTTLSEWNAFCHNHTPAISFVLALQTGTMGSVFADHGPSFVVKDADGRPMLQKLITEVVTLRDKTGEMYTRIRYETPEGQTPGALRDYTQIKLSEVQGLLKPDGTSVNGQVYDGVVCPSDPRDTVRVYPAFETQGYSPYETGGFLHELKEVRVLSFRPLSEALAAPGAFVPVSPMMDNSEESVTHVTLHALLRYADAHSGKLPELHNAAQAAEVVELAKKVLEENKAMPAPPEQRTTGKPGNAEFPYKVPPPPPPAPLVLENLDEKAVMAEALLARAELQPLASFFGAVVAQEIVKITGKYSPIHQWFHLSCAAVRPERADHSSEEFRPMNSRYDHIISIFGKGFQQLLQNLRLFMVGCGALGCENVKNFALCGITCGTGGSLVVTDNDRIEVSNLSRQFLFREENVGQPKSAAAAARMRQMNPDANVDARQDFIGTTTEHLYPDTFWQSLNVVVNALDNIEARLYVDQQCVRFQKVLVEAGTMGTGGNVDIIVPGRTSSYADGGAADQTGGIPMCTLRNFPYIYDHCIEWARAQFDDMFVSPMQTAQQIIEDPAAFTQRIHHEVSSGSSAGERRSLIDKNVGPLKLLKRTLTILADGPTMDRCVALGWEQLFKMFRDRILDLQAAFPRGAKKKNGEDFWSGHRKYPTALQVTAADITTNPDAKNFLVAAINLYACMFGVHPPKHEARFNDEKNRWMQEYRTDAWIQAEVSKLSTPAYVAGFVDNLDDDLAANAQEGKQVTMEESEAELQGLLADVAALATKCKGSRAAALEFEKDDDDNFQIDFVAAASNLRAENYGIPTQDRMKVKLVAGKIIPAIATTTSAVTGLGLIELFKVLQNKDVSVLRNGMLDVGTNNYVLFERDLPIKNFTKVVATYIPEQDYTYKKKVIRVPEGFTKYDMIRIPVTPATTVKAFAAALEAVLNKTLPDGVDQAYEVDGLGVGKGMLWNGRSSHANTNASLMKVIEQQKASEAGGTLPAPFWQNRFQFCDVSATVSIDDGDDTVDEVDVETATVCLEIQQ
Briefly: Leishmania donovani Ubiquitin Activating Enzyme (LdE1). The format is functional. Particulars: 30 µM.

Assay [3] has as its target AMP-activated protein kinase, AMPK (Homo sapiens) (UniProt P54646+O43741+P54619+Q9UGJ0+Q9Y478+Q13131+Q9UGI9). Briefly: AMP-dependent Kinase enzyme assay. An in vitro enzyme assay that detects ADP turnover that is directly proportional to AMPK activity. This uses naive AMPK that is activated during the assay with MK-8722. The format is functional. Particulars: 30 µM.
Assay [4] concerns the target Sialic acid-binding Ig-like lectin 9 (Homo sapiens) (UniProt Q9Y336). Briefly: Hs-Siglec9 ALPHAscreen SOP 20170721. As to conditions: 10 µM.
The test system of assay [5] is Trypanosoma cruzi. Briefly: Trypanosoma cruzi phosphomannomutase and mannose-1-phosphate guanylyltransferase assay. The format is functional. Particulars: 10 µM.
In assay [6] the target is T2, Arginase-2, mitochondrial (Homo sapiens) (UniProt P78540).
T2 sequence (whole entry): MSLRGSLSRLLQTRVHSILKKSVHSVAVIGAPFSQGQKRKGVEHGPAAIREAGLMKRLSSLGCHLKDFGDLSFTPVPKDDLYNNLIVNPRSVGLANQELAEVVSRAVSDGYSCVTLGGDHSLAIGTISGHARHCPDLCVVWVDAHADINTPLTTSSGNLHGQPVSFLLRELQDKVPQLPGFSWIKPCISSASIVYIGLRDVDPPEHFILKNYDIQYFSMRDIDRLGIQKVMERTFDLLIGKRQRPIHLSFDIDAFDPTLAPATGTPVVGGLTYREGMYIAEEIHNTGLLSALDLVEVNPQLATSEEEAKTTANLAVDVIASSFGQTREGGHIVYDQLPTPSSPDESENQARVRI
Briefly: in vitro enzyme assay to detect the production of urea directly proportional to the activity of Arginase II. Note: in the data most compounds retested in dose-response had high values. The format is functional. As to conditions: 33.3 µM.

For assay [7], the target named is T3, Proteasome subunit beta (Trypanosoma cruzi) (UniProt O96673).
T3 sequence (whole entry): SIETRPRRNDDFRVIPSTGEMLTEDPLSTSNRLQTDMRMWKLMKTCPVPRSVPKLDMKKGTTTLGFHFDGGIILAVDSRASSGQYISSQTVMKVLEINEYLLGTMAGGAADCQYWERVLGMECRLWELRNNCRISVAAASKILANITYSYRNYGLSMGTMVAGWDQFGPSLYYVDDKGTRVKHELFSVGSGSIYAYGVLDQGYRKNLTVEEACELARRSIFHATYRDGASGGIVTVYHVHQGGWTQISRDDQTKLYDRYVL
In words: Trypanosoma cruzi proteasome chymotrypsin-like activity (TcProtChymo) assay. Note: in the data most compounds retested in dose-response had high values. As to conditions: 9.37 µM. It is filed as functional.

Assay [8] is filed under the species Homo sapiens. Briefly: To identify inhibition of the IFN signalling (Jak-Stat) pathway via expression of an eGFP reporter gene under the control of an IFN-stimulated response element (ISRE) containing MxA promoter. It is filed as functional. Particulars: 30 µM. (A reporter such as luciferase makes a cellular process visible.)
The target of assay [9] is T4, Tyrosyl-tRNA synthetase, putative (Trypanosoma cruzi (strain CL Brener)) (UniProt Q4DSP6).
T4 sequence (whole entry): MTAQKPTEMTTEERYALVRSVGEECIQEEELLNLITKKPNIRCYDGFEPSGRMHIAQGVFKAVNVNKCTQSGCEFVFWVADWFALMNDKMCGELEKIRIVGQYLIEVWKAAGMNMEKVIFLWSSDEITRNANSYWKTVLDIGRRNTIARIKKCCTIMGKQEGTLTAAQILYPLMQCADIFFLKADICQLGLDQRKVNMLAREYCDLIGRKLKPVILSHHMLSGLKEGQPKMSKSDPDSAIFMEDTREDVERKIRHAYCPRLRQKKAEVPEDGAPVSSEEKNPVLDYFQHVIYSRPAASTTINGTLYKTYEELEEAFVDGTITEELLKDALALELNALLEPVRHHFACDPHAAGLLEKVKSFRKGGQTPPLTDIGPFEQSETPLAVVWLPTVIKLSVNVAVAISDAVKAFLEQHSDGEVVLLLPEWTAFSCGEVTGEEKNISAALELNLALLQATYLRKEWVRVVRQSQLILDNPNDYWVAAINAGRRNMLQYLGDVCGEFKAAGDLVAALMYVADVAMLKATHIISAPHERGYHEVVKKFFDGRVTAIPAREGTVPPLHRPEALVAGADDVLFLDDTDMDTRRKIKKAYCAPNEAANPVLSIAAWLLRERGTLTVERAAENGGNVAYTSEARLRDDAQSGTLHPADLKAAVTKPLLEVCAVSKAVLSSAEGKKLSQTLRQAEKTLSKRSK
In words: Trypanosoma cruzi tyrosyl tRNA synthetase (TcYRS) _High Tyrosine SOP. Note: in the data most compounds retested in dose-response had high values. It is filed as functional. Particulars: 30 µM.

In assay [10] the target is T4, Tyrosyl-tRNA synthetase, putative (Trypanosoma cruzi (strain CL Brener)). Briefly: Trypanosoma cruzi tyrosyl tRNA synthetase (TcYRS) SOP. The format is functional. Particulars: 30 µM.
The target of assay [11] is Chromo domain-containing protein 1 (Saccharomyces cerevisiae (strain ATCC 204508 / S288c) (Baker's yeast)) (UniProt P32657). In words: ScCHD-1 Enzyme Inhibition Assay. Note: in the data most compounds retested in dose-response had high values. Particulars: 30 µM. The format is functional.
Chain of Chromo domain-containing protein 1 (Saccharomyces cerevisiae (strain ATCC 204508 / S288c) (Baker's yeast)) (P32657 whole entry, the tested form may be a part): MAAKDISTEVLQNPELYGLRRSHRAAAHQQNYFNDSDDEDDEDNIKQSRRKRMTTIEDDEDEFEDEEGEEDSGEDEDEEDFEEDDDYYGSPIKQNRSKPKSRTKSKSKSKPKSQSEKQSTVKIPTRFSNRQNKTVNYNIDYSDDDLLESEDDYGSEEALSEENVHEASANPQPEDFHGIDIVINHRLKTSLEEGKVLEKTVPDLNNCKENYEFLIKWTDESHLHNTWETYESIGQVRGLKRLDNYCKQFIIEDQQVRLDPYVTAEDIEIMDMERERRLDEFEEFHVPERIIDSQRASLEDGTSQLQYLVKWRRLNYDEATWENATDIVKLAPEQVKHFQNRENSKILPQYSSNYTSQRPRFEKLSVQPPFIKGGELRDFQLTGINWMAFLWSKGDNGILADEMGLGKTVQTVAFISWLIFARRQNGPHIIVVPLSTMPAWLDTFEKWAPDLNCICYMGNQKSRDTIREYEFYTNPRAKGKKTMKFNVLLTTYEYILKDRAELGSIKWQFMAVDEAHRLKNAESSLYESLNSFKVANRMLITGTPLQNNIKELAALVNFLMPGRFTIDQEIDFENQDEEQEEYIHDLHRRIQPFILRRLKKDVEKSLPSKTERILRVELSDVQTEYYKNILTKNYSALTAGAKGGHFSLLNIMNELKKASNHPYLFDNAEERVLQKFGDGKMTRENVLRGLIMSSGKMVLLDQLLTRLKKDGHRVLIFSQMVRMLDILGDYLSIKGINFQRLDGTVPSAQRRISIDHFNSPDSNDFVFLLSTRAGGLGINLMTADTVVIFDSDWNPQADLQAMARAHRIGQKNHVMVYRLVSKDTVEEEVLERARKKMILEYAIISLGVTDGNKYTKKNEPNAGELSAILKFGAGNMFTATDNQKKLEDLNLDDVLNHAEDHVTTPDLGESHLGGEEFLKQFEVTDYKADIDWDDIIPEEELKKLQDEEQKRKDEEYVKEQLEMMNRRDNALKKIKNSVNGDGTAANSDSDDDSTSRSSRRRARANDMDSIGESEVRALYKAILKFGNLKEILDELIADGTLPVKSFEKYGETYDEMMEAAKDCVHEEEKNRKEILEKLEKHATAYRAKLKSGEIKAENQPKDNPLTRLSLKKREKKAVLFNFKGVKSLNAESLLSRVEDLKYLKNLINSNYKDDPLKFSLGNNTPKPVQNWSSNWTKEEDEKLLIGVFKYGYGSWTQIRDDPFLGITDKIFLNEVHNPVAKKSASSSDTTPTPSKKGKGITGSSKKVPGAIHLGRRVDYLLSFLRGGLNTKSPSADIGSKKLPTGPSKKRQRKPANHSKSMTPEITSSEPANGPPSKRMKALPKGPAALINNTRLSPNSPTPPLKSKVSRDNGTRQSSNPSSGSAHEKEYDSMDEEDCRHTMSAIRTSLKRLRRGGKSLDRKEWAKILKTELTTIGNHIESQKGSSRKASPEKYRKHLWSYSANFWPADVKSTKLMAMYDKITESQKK

Chain of Sialic acid-binding Ig-like lectin 9 (Homo sapiens) (Q9Y336 whole entry): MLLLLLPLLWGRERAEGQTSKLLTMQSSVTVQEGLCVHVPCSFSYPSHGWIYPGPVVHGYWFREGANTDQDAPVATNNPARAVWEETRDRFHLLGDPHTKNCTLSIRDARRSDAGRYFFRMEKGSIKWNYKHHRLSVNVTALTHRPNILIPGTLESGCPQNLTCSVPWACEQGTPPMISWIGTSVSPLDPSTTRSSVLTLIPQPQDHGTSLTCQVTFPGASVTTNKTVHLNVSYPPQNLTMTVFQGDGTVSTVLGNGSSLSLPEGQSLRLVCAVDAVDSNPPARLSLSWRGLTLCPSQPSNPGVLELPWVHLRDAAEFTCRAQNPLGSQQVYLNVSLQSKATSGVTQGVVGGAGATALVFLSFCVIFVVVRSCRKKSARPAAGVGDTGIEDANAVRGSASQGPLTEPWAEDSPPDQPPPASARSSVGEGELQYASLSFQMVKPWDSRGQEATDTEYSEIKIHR
Chain of Protein translocase subunit SecA (Escherichia coli (strain K12)) (P10408 whole entry): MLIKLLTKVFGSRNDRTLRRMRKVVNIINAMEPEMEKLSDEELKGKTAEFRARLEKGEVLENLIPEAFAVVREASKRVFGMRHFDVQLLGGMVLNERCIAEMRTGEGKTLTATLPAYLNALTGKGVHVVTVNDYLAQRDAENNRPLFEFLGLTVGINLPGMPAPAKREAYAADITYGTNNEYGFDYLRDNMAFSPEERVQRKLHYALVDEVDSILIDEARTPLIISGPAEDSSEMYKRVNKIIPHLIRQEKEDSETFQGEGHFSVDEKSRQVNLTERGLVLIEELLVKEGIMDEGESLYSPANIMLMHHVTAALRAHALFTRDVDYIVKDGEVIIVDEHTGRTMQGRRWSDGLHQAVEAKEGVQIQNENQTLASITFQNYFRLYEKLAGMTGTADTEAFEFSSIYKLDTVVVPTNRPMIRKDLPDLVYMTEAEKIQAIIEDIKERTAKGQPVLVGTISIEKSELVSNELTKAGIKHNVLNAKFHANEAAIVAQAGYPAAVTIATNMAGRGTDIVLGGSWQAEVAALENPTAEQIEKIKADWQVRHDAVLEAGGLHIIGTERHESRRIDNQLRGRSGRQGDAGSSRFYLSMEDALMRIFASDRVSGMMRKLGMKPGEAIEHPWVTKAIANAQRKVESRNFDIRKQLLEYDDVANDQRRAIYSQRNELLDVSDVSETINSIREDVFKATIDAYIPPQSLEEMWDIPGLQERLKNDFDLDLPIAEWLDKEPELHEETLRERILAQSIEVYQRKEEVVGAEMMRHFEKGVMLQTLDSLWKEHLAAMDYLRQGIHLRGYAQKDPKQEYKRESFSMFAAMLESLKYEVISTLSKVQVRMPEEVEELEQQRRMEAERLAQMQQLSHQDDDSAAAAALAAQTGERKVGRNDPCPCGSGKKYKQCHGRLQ

For `Cc1cccc(CN2C(=O)CO[C@@H]3CN(Cc4nccn4C)C[C@H]32)c1`, the Percent Effect is 0.226% in assay [1]; 10.8% in [2]; -0.86% in assay [3]; -6.69% in [4]; 3.91% in [5]; 25.8% in [6]. Besides, the Percent Effect is 20.5% in assay [7]; 12.6% in assay [8]; 9.9% in assay [9]; 18.3% in assay [10]; -3.16% in assay [11].
Take `CCOC(=O)[C@]12CCCN(Cc3nccs3)C[C@H]1CN(C(C)=O)C2`: the Percent Effect in assay [1] is -1.26%; in [2] it was 5.2%; in [3] it was -1.96%; in [4], -4.79%; in [5] it was -9.17%; in [6] it was -0.645%. Moreover, the Percent Effect in assay [7] is 15.7%; in assay [8], 7.39%; in [9], 0%; in [10] it was 6.41%; in [11], -6.7%.
Take `COc1c(C)cnc(CN2CCC(C(=O)N(C)C)CC2)c1C`: the Percent Effect is -5.69% in assay [1]; 5.2% in [2]; 0.364% in [3]; 10.3% in [4]; 2.81% in assay [5]; 1.42% in assay [6]. Besides, the Percent Effect is 9.46% in [7]; -0.558% in assay [8]; 1.94% in [9]; 7.32% in [10]; -6.93% in [11].
Turning to `c1ccc(Cc2noc(CNC3CCc4ncnn4C3)n2)cc1` (stereo not given), the Percent Effect in [1] is -2.79%; in assay [2], 16.2%; in assay [3] it was -4.03%; in assay [4], 4.98%; in [5] it was 3.81%; in assay [6], -3.88%. Moreover, the Percent Effect was 8.44% in [7]; 1.98% in assay [8]; 10.9% in [9]; 25.6% in assay [10]; -5.11% in assay [11].
Consider `COc1ccc(COCC(O)CNC(=O)c2cccnc2)cc1` (stereo not given), for which the Percent Effect in assay [1] was -2.83%; in [2] it was 3.8%; in assay [3] it was 0.844%; in [4], -5.42%; in assay [5], -7.08%; in assay [6], -5.38%. Besides, the Percent Effect in assay [7] is 8.75%; in assay [8], 2.64%; in assay [9], 1.04%; in assay [10] it was 0%; in assay [11], -14.1%.
As for `CC(C)c1nc2c(n1C)CCN(CC(=O)Nc1nccs1)C2`, the Percent Effect in assay [1] is -4.97%; in assay [2], 15.6%; in [3], 1.78%; in assay [4], -4.17%; in [5], -0.686%; in assay [6], 3.58%. Also, the Percent Effect in [7] was 15.3%; in [8], -3.14%; in assay [9], 9.52%; in [10], 21.2%; in assay [11], -18%.
On to `Cn1cc(C2COC3(CCN(C(=O)Cn4cccn4)CC3)C2)cn1` (stereo not given), for which the Percent Effect is -2.57% in [1]; 13.5% in assay [2]; -8.57% in [3]; -2.55% in assay [4]; 2.25% in assay [5]; 2.23% in [6]. Besides, the Percent Effect worked out at 24% in assay [7]; 3.24% in [8]; 4.32% in [9]; 17.9% in assay [10]; 2.16% in assay [11].
With `c1cnc2c(c1)cc(C1CCOCC1)n2CCN1CCOCC1`, the Percent Effect was -3.29% in assay [1]; 14.9% in assay [2]; 13.1% in assay [3]; -5.49% in assay [4]; 0.79% in assay [5]; -1.62% in assay [6]. Further, the Percent Effect is 12.5% in assay [7]; 4.82% in [8]; 3.23% in assay [9]; 11.7% in assay [10]; -12.6% in [11].
For `c1nc2c(c(C3CC3)n1)CCN(Cc1ccoc1)CC2`, the Percent Effect in assay [1] was 0.0846%; in [2], 19.2%; in assay [3], -4.87%; in [4], 5.4%; in assay [5], 5.56%; in [6], -0.798%. The Percent Effect in assay [7] is 6.59%; in assay [8], 5.88%; in assay [9] it was 8.33%; in [10], 23.5%; in assay [11], -3.03%.
For `Cc1nc(C)c(C(=O)NCCNC(=O)c2ccc(F)cc2F)s1`, the Percent Effect was -1.94% in assay [1]; 10.8% in assay [2]; -1.06% in assay [3]; 22.4% in [4]; 5.85% in assay [5]; -4.25% in assay [6]. Moreover, the Percent Effect is 15.8% in assay [7]; 16.4% in [8]; 8.91% in assay [9]; 23.2% in assay [10]; -8.6% in [11].
